Rows were chosen to be rich in hits. Some 1.6% of all compounds tested hit in one or more screens of this group.
KCNQ2 inh: blocks the rat KCNQ2 potassium channel; O88943; CHO-K1 KCNQ2, FluxOR thallium flux, 20 min; hits give low values; B-score at 10 µM; hit rate 1.1% among 310,000;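 active means fluorescence ratio B-score at most minus 3 library SDs, with starting brightness B-score within 2 library SDs, cut at about -5.5 in these data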
Target sequence (O88943 whole entry, looked up): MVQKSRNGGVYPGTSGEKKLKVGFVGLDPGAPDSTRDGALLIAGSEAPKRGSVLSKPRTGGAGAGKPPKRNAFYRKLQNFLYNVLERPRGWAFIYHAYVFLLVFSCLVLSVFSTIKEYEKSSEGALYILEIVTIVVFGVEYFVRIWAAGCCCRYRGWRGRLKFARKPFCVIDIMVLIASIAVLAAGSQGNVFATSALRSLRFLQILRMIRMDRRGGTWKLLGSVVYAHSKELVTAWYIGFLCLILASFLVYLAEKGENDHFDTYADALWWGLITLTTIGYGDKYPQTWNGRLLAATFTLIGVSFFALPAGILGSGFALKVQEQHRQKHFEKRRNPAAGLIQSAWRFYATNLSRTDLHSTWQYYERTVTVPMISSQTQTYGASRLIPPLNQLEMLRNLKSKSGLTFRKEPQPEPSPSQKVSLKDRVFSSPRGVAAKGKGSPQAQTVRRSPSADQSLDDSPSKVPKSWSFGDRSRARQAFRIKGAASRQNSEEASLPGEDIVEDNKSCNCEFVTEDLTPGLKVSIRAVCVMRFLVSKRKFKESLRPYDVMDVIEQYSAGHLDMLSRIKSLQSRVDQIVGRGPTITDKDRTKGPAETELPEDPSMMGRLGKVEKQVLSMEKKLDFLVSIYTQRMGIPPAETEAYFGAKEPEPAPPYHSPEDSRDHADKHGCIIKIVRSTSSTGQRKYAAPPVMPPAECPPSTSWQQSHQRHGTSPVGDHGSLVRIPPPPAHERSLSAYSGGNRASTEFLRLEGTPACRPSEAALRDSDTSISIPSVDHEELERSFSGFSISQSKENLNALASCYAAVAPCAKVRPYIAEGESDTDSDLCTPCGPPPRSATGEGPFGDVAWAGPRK
KCNQ2 enhance: KCNQ2 (rat) channel potentiation. O88943. CHO-K1 KCNQ2, FluxOR thallium flux fluorescence; hits give high values. B-score at 10 µM. hit rate 0.54% among 310,000;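 active means fluorescence ratio B-score at least 3 SD of library B-scores, with initial fluorescence B-score within 3 of them, cut at about 5.3 in these data; same plate scores as AID 2156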;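 further: B-score of peak minus minimum over baseline fluorescence ratio after K+ and Tl+ stimulus; positive B-score means potentiation of KCNQ2 with more thallium influx and brighter signal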
Kir21 conf inh: confirmation of mouse Kir2.1 potassium channel inhibitors. Kir2.1-expressing cells, FluxOR thallium flux fluorescence; hits give low values. hit rate 41% among 2,300. shares compounds with KCNQ2 enhance. Tl flux remaining, % of negative control (hits give low values), % at 10 µM;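 active means Primary-screen hit whose thallium flux fell at least 3 control SD below untreated wells in both duplicates, with normal baseline fluorescence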
HEK293 Tl flux: alters thallium flux in parental HEK293 cells, Kir2.1 counter-screen; shares compounds with KCNQ2 enhance; FluxOR thallium flux fluorescence; 0% = unstimulated blank wells; FluxOR signal as % of negative control (100 = no effect), % at 10 µM; hit rate 19% among 2,300;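 active means dye signal at least 3 control SD above or below untreated wells in both duplicates, raw fluorescence within 3, either direction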;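 further: percent is based on the flux ratio of peak minus minimum fluorescence over baseline F0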
CHO-K1 Tl ctr: parental CHO-K1 activity in KCNQ2 potentiator counter-screen. shares compounds with KCNQ2 enhance. parental CHO-K1 cells, FluxOR thallium flux fluorescence; zero = vehicle mean+3SD, 100% = vehicle-minus-blank window. activity increase over 3SD of controls, % at 10 µM. hit rate 43% among 1,200;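 active means signal rise of at least 3 SD above the untreated control mean, in both duplicate wells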;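 further: counter screen of KCNQ2 potentiator hits so any rise reflects channel-independent effects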
KCNQ1 pot spec: tests whether KCNQ2 potentiators also act on human KCNQ1 | shares compounds with KCNQ2 enhance | CHO KCNQ1 stable, FluxOR thallium flux fluorescence; beyond 3SD, as % of vehicle-control signal | activation over 3SD threshold, % at 10 µM | hit rate 28% among 1,200 | AID 2283;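 active means fluorescence ratio rise of at least 3 SD of vehicle wells above their mean, in both replicate wells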
KCNQ2 pot confirm: confirmation of rat KCNQ2 potassium channel potentiators; shares compounds with KCNQ2 enhance; CHO-KCNQ2 cells, FluxOR thallium flux fluorescence; potentiation, less the hit threshold, % at 10 µM; hit rate 68% among 1,200; AID 2287;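 active means fluorescence ratio rising 3 SD or more over the vehicle control mean in both replicates, plus primary screen hit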;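 further: peak minus minimum thallium fluorescence divided by baseline after K/Tl stimulus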
Kir21 spec: tests whether KCNQ2 potentiators also affect mouse Kir2.1 | shares compounds with KCNQ2 enhance | HEK293 Kir2.1, FluxOR thallium flux fluorescence | activity over 3SD threshold, % at 10 µM | hit rate 2% among 1,200;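 active means fluorescence ratio rise of at least 3 SD above the vehicle-control mean, seen in both replicates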
KCNQ2 W236L MoA: KCNQ2 potentiators acting on retigabine-insensitive rat KCNQ2 W236L mutant | CHO KCNQ2-W236L, automated patch clamp current | AID 2558 | shares compounds with KCNQ2 enhance | current increase over 3SD of negative controls (%), hits give high values, % at 25 µM | hit rate 10% among 940;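 active means current increase at least 3 SD of the untreated controls above them in both duplicate recordings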
Hits are given with their value; . = inactive; / = not tested or not shown.

SMILES | KCNQ2 inh | KCNQ2 enhance | Kir21 conf inh | HEK293 Tl flux | others
O=C(CCS(=O)(=O)c1ccc(Br)cc1)NCc1ccco1 | . | . | / | /
CCOc1ccc(N(CC(=O)NCc2ccc(F)cc2)C(=O)c2ccco2)cc1 | . | . | / | /
NNC(=O)c1cc(C23CC4CC(CC(C4)C2)C3)[nH]n1 | . | . | / | /
CC(C)(C)NC(=O)c1ccc2c(c1)N(CC(=O)N1CCCCC1)C(=O)C(C)(C)O2 | . | . | / | /
CCOc1ccc(-c2c(C)n([O-])c3c([n+]2=O)CCCCC3)cc1 | . | . | / | /
O=C(O)C1C(=O)NCC1c1ccccc1 (stereo not given) | . | / | / | /
CNC(=O)c1nnsc1S(=O)(=O)c1ccc(Cl)cc1 | -7.1 | . | . | .
C(=N\Nc1nc2ccccc2s1)/c1ccccn1 | . | 11 | . | . | CHO-K1 Tl ctr=.;KCNQ1 pot spec=.;KCNQ2 pot confirm=44;Kir21 spec=.;KCNQ2 W236L MoA=.
COc1ccc(NC(=O)CC23CC4CC(CC(Br)(C4)C2)C3)c(OC)c1 | . | 16 | . | . | CHO-K1 Tl ctr=.;KCNQ1 pot spec=2.8;KCNQ2 pot confirm=72;Kir21 spec=.;KCNQ2 W236L MoA=.
Cc1cc(-c2nc(C)c(-c3nnc(SCC(=O)Nc4ccc(Cl)cc4)n3C)s2)no1 | . | / | / | /
CCCCNC(=O)c1ccc(NS(=O)(=O)c2ccc3[nH]c(=O)[nH]c3c2)cc1 | . | / | / | /
Cc1cc(NC(=O)CSc2nc(CC(C)(C)C)nc3c2c(=O)n(C)c(=O)n3C)no1 | . | / | . | .
Cc1ccc2c(c1)/C(=C/c1ccc(F)cc1)C(=O)N2 | . | . | / | /
CC(C)CN(C(=O)COC(=O)c1ccc(Br)o1)c1c(N)n(Cc2ccccc2)c(=O)[nH]c1=O | . | . | / | /
Cc1c(C)n2c(SCC(=O)N3CCCCC3)nnc2[nH]c1=O | . | . | / | /
Cc1ccc(NC(=O)CN(C)CC(=O)Nc2ccccc2-c2ccccc2)cc1 | . | / | / | /
CCC1(CC)NC(=O)N(CC(=O)OC(C)C(=O)Nc2ccccc2OC)C1=O (stereo not given) | . | / | / | /
CC(C)Oc1ccc(CNC(=O)CC(c2ccccc2)c2cc(Cl)ccc2O)cc1 (stereo not given) | . | 15 | . | 128% | CHO-K1 Tl ctr=11;KCNQ1 pot spec=18;KCNQ2 pot confirm=59;Kir21 spec=.;KCNQ2 W236L MoA=.
CCOc1cccc(CNCc2cccnc2)c1OCc1ccccc1 | . | . | 45% | .
CCOC(=O)c1c(-c2ccccc2)oc2ccc(OCC(O)CN(C)C)cc12 (stereo not given) | -5.6 | . | . | .
CC(=O)Nc1nnc(CCS(=O)(=O)c2ccc(C)cc2)s1 | . | . | / | /
COc1ccccc1N1CCN(C(=O)CSc2nc(C)c(Cc3ccccc3)c(=O)[nH]2)CC1 | . | 9.2 | . | . | CHO-K1 Tl ctr=.;KCNQ1 pot spec=.;KCNQ2 pot confirm=29;Kir21 spec=.;KCNQ2 W236L MoA=.
Cc1c(Cl)cccc1NC(=O)C(=O)NNC(=O)c1ccccc1F | . | 22 | . | 426% | CHO-K1 Tl ctr=.;KCNQ1 pot spec=.;KCNQ2 pot confirm=73;Kir21 spec=.;KCNQ2 W236L MoA=.
Cc1c(C(=O)N(CCC#N)c2ccccc2)sc2nc3n(c(=O)c12)CCCC3 | . | / | / | /
COc1ccc(OC)c(NC(=O)NC2CCCCCCC2)c1 | . | 12.1 | . | . | CHO-K1 Tl ctr=.;KCNQ1 pot spec=.;KCNQ2 pot confirm=3.5;Kir21 spec=.;KCNQ2 W236L MoA=.
SMILES | KCNQ2 inh | KCNQ2 enhance | Kir21 conf inh | HEK293 Tl flux | others
COC(=O)CSc1nnc(CSc2nc(C)cc(C)n2)n1Cc1ccco1 | . | / | / | /
CCOC(=O)c1ccc(N2C(=O)C(O)=C(C(C)=O)C2c2ccc([N+](=O)[O-])cc2)cc1 (stereo not given) | . | . | / | /
CC(C)c1ccc(/C=N/n2c(COc3ccccc3)n[nH]c2=S)cc1 | . | 7.7 | . | . | CHO-K1 Tl ctr=.;KCNQ1 pot spec=.;KCNQ2 pot confirm=9.0;Kir21 spec=.;KCNQ2 W236L MoA=.
O=C(c1ccc(CS(=O)c2ccccc2Cl)o1)N1CCN(c2ccccc2)CC1 (stereo not given) | . | / | / | /
Cn1cnnc1Sc1ccc(C(=O)OCC(=O)NC2CC2)cc1[N+](=O)[O-] | . | . | / | /
CC(=O)c1ccc(NC(=S)N2CCCC2)cc1 | . | / | / | /
O=C(c1ccc(Cl)c(S(=O)(=O)N2CCCC2)c1)N1CCN(c2ccccn2)CC1 | . | . | / | /
Oc1ccc(N=Nc2ccc(Br)cc2)c(O)c1 | . | . | / | /
Cc1cccc(C(=O)NCC(=O)NC2CCC(C)CC2)c1 (stereo not given) | . | / | / | /
CC(C)O/C(=N\S(=O)(=O)c1ccc(Cl)cc1)c1ccccc1 | . | / | 66% | .
Cc1ccc(NCc2nnc(SCC(=O)c3ccccc3)o2)c(C)c1 | . | / | / | /
O=C(Cc1ccccc1)Nc1ccc2c(c1)CCC2 | . | 6.5 | . | . | CHO-K1 Tl ctr=17;KCNQ1 pot spec=.;KCNQ2 pot confirm=81;Kir21 spec=.;KCNQ2 W236L MoA=.
N#C/C(=C\c1ccc(F)c(Br)c1)C(=O)NC1CC1 | . | / | / | /
Cc1c(C(=O)N2CCCCC2)c(S(=O)(=O)Nc2ccc(F)cc2F)c(C)n1C | . | . | / | /
OCC1(CC2CCCCO2)CCN(Cc2cccc(O)c2)CC1 (stereo not given) | . | . | / | /
CCN1CCN(C(=O)c2ccc(Cl)c(S(=O)(=O)N3CCCCC3)c2)CC1 | . | / | / | /
C(#Cc1ccccc1)CN1CCN(c2ccccn2)CC1 | . | . | / | /
O=C(NC1CCCC1)C1CCN(C(=O)c2cccc(Cl)c2)CC1 | . | . | / | /
Oc1c(CN2CCOCC2)cc(COCc2ccccc2)c2cccnc12 | . | 11 | . | . | CHO-K1 Tl ctr=.;KCNQ1 pot spec=.;KCNQ2 pot confirm=26;Kir21 spec=.;KCNQ2 W236L MoA=.
O=C(Cc1ccccc1)Nc1nc(-c2cccc([N+](=O)[O-])c2)cs1 | . | . | / | /
CCN(CCCNC(=O)CN1C(=O)COc2ccc(S(=O)(=O)N3CCC(C)CC3)cc21)Cc1ccccc1 | . | . | / | /
CC1=CC(C)(C)n2c(O)c(N=NC(N)=S)c3c(C)c(C)cc1c32 | . | . | / | /
CCC(C)c1ccc(NC(=S)NC2CCN(Cc3ccccc3)CC2)cc1 (stereo not given) | . | / | / | /
C=CS(=O)(=O)c1sc(Cl)c(N2CCOCC2)c1[N+](=O)[O-] | -6.8 | . | 20% | 48%
Cc1cccc(C)c1N(CC(=O)NCc1ccccc1)C(=O)c1csnn1 | . | . | / | /
SMILES | KCNQ2 inh | KCNQ2 enhance | Kir21 conf inh | HEK293 Tl flux | others
CC1CCCCN1C(=O)COC(=O)c1cccc(NS(=O)(=O)c2ccccc2)c1 (stereo not given) | . | . | / | /
O=C(NS(=O)(=O)Nc1ccccn1)c1c[nH]c2ccccc12 | . | . | / | /
CCCCC(=O)Nc1ccc(C(N)=O)cc1 | . | . | / | /
CCOC(=O)N1CCN(C(=O)CN(c2ccc(OC)cc2)S(C)(=O)=O)CC1 | . | 26.6 | . | . | CHO-K1 Tl ctr=15.1;KCNQ1 pot spec=.;KCNQ2 pot confirm=.;Kir21 spec=.
CCCCOc1ccc(CSC(=N)N)cc1Cl | . | / | 27.5% | .
Cc1ccc(-c2onc3ccc(C4OCCO4)cc23)cc1 | . | . | / | /
O=c1cc(CN2CCN(C/C=C/c3ccccc3)CC2)c2cc(O)c(-c3ccccc3)cc2o1 | . | . | / | /

Screening results deposited in PubChem by Johns Hopkins Ion Channel Center.
